# HTT aggregate – mutant huntingtin aggregation inhibition; PC12 HttQ103-GFP aggregates, Acumen cytometry, 40 h; Potency, µM (highest dose often 46.1 µM), for inactives: at the top dose activity change, negative = inhibition, usual class: inhibitors; actives 1.1% (n = 220,000); AID 1688; further: potency means the concentration at half of the fitted maximal effect; on the % scale 0 is the no-effect control and ±100 the full control effect; nearly all actives have a fitted effect of over 60% in size
#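 Steps: seed 1500 PC12 HTTQ103-GFP cells/well; add tebufenozide, 100 nM final; add compound titration; add ATPLite reagent; quantify GFP aggregates by laser scanning cytometry.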
# HPGD inh – HPGD (human) dehydrogenase inhibition. purified HPGD, NADH fluorescence kinetic, PGE2 substrate. actives 4.3% (n = 150,000). Potency, µM, for inactives: at the highest dose activity change, negative = inhibition, usual class: inhibitors. AID 894; active means well fitted inhibition curve with a large enough effect, not every such curve was filed as active; inconclusive means small, poorly fitted or top-dose-only effect, or another doubt; inactive means no such curve, though single readings can be large or run the other way; further: potency means the concentration at half of the fitted maximal effect; on the % scale 0 is the no-effect control and ±100 the full control effect
#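 20 nM HPGD preincubated 15 min at room temperature with compound in 50 mM Tris-HCl pH 8, 0.01% Tween 20. Started with 1 mM NAD+ and 30 uM prostaglandin E2; NADH fluorescence (360/450 nm) read 5 times over 30-s intervals, last minus first.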
# ALDH1A1 block – blocks purified human ALDH1A1 activity | Purified ALDH1A1, NADH fluorescence, propionaldehyde substrate | Potency, µM (highest dose often 75.3 µM), without a hit: at the top dose activity, negative = inhibition, actives largely listed as inhibitors | actives 7.3% (n = 220,000) | AID 1030; active means well fitted inhibition curve with a large enough effect, not every such curve was filed as active; inconclusive means small, poorly fitted or top-dose-only effect, or another doubt; inactive means no such curve, though single readings can be large or run the other way;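 further: potency means the concentration at half of the fitted maximal effect; plate controls were no enzyme wells and a reference inhibitor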
# HTT ATP protect – cytoprotection in Huntington HTT-Q103 PC12 cell model | AID 1471 | actives 0.14% (n = 230,000) | PC12 HTT-Q103 induced, cytoprotection, ATP luminescence, 40 h | Potency, µM (series often up to 56.4 µM), for the others: cytoprotection (ATP increase), usual class: activators; further: potency means the concentration at half of the fitted maximal effect; % of control where 0% means no effect; nearly all actives have a fitted effect of over 45% in size
#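 Rat PC12, Q103 Htt exon1-GFP fusion, ecdysone promoter; tebufenozide inducer 100 nM final; compound titration; qHTS, 1500 cells/well; ATPlite luminescent read.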
# PNC assembly inh – perinucleolar compartment assembly inhibition | PC3M PTB-GFP, PNC prevalence imaging, 16 h; stronger effect = lower value | AID 2417 | actives 3.1% (n = 140,000) | activity change (PNC), negative = inhibition, % at 10 µM;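 active means readout at or below -70, meaning at least 70% loss of cells showing the perinucleolar compartment, a nuclear body marking cancer cells; inconclusive means readout between -30 and a set limit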;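 further: plate controls were DMSO wells for no effect and camptothecin positive control wells for full effect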
#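 Compounds are pinned in duplicate onto adhered PC3M cells stably expressing GFP-tagged PTB and incubated 16 h at 37 C. Cells are then fixed, nuclei stained with Hoechst, and PNC-positive cells counted.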
# CBFb RUNX1 block – blocks binding between human CBF-beta and RUNX1 | Q01196+Q13951 | 230,000 tested, under 10 active | Potency, µM (series often up to 59.8 µM), for inactives: top-dose activity, negative = inhibition, usual class: inhibitors | AID 1477 | AlphaScreen CBFb-His/RUNX1-biotin binding, biochemical; further: % of control where 0% means no effect
# Target sequence (Q01196 whole entry, looked up): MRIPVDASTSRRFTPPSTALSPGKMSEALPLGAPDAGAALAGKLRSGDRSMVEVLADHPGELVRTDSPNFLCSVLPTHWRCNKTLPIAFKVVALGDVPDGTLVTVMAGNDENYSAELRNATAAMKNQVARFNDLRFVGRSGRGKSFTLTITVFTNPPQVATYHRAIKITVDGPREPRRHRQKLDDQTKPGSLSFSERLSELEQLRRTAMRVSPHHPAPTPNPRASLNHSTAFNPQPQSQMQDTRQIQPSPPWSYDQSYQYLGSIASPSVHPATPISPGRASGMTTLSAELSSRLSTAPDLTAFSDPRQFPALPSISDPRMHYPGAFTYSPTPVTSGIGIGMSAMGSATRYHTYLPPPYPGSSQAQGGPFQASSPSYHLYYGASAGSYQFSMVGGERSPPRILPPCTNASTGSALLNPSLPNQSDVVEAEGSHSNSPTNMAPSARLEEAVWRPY
# Target sequence (Q13951 whole entry, looked up): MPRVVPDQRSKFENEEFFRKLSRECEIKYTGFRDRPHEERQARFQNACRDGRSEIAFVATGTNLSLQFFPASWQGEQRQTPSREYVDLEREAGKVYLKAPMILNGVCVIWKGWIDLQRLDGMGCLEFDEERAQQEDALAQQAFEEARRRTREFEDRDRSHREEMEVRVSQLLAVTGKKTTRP
#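 Proteins preincubated together for 20 min at RT before compound addition; 15 min later, nickel and streptavidin beads were added and left 90 min prior to AlphaScreen measurement.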
# An asterisk follows results filed as active; ? = inconclusive; · = no result given; [ ] = another dose, or the depositor's remark. Sampled rows, rich in hits. Any-hit rate of the full collection: about 11%. Unless noted, the call rests on the fitted dose curve; in most records, active means well fitted curve in the direction sought with a large enough effect; inconclusive means small, poorly fitted or top-dose-only effect, or another doubt; inactive means no such curve, though single readings can be large; an effect the other way counts as inactive or inconclusive.
SMILES,HTT aggregate,HPGD inh,ALDH1A1 block,HTT ATP protect,PNC assembly inh,CBFb RUNX1 block
CN1Cc2cc(C(=O)c3ccccc3O)cnc2NC1=O,3%,25µM*,-10%,0%,?,2%
Cc1cc(=O)c2ccc3ccccc3c2[nH]1,?,?,?,10%,-24,1%
COc1ccccc1-c1nn2c(C3COc4ccccc4O3)nnc2s1 (configuration not stated),-16%,?,?,-22%[0.074 µM],?,-4%
Cc1ccc(C(C[N+](=O)[O-])c2c(C)[nH]n(-c3ccccc3)c2=O)cc1 (configuration not stated),20%,-21%,?,15%[10 µM],7,-1%
NC1=NC(=O)CC(C(=O)NCc2ccccc2)S1 (configuration not stated),14%,-2%,18µM*,-16%,-11,1%
CCOC(=O)CSc1nc2cc(C(=O)NCC3CCCO3)ccc2c(=O)n1Cc1ccco1 (configuration not stated),?,-25%,?,3%,-88*,-2%
O=C(/C=C/N1CCOCC1)c1ccc(-c2ccccc2)cc1,22%,28µM*,?,4%,-16,-3%
CCc1cc(=O)oc2cc3occ(-c4ccc(OC)c(F)c4)c3cc12,-9%,?,-9%,-59%[10 µM],-93*,9%
CCCC=O,·,-11%,3.5µM*,-5%,·,6%[21.7 µM]
Cc1cccc(-n2c(O)c(C=Nc3ccccc3-c3n[nH]c(=S)[nH]c3=O)c3ccccc3c2=O)n1,-15%[9.22 µM],·,?,-6%[10 µM],·,6%
O=C(NCC1CCCO1)C(c1ccncc1)N(Cc1cccs1)C(=O)Cn1nnc(-c2ccc(F)cc2)n1 (configuration not stated),12%[9.22 µM],·,7%,29%[10 µM],·,8%
COC(=O)NC(CC(C)=O)c1ccccc1 (configuration not stated),·,·,21%[13.5 µM],-15%[10 µM],·,11%[13.1 µM]
Cc1ccc(/C=N/NS(=O)(=O)c2ccc([N+](=O)[O-])cc2)o1,?,-3%,-3%,41%[10 µM],-2,-5%
Cc1cccc(C)c1NC(=O)c1c(C)nn(-c2ccccc2)c1Cl,-20%,-6%,-5%,-13%[10 µM],?,20%
COc1ccc2cc(CN(Cc3cccnc3)Cc3nnnn3Cc3ccccc3)c(=O)[nH]c2c1,16%,-3%,8.9µM*,-27%[10 µM],-18,-2%
Cn1c(=O)c(C#N)c(-c2ccc(F)cc2)c2cc(C(=O)c3cc(Cl)cc(Cl)c3O)cnc21,16%[9.22 µM],·,·,0%[10 µM],·,?
N#Cc1c(-c2ccncc2)c2c([nH]c1=S)CCCC2,18%,22µM*,?,-12%,30,-12%
O=C(O)/C=C/C(=O)NNC(=O)c1ccccc1Br,5%,?,11µM*,-24%,34,-4%
O=C(CSc1nnc(-c2cccnc2)n1-c1ccc(SC(F)F)cc1)N1CCCc2ccccc21,0%,-2%,20µM*,·,28,17%
O=C(O)CSc1cc(-c2ccccc2)nc2ccccc12,·,3%,-4%[13.5 µM],-13%[10 µM],·,·
C=CCSC1=N/C(=C\c2ccc(C(=O)O)cc2)C(=O)S1,9%,·,3.5µM*,-51%,·,-8%
FC(F)(F)c1nc(SCc2ccc(Cl)cc2)n[nH]1,·,-10%,14%[13.5 µM],3%[10 µM],·,·
Cc1cccc(OCC(=O)Nc2cc(S(=O)(=O)N3CCCCC3)ccc2N2CCN(C)CC2)c1,-6%,·,11µM*,-36%,·,1%
CCN(CC)S(=O)(=O)c1cccc(-c2n[nH]c(=S)n2C(C)COC)c1 (configuration not stated),7%,·,-4%,-25%,·,-7%
CC1CCC/C(=C\Nc2ccc(C(=O)O)cc2)C1=O (configuration not stated),27%,·,14µM*,6%,·,5%
SMILES,HTT aggregate,HPGD inh,ALDH1A1 block,HTT ATP protect,PNC assembly inh,CBFb RUNX1 block
IC(I)I,3%,-13%,13µM*,-2%,·,1%[21.7 µM]
Cc1ccc(-c2nnn(CC(=O)N(Cc3ccco3)C(C(=O)NC3CCCC3)c3cccs3)n2)o1 (configuration not stated),4%,-12%,4%,-6%[10 µM],-100*,-1%
COC(=O)N1CCC[C@@]2(CCN(C(=O)Nc3ccccc3)C2)C1,·,-11%,-2%,-7%,·,·
COC(=O)C1CCN(C(=O)COc2cc3sc(C)nc3c3sccc23)CC1,-26%,-2%,11µM*,-5%,74,0%
Nc1ncnc2c1ncn2[C@H]1O[C@@H](C(=O)O)[C@@H](O)[C@H]1O,·,0%,7%[13.5 µM],-8%[10 µM],·,·
CCOc1ccc(NC(=O)CN2CCN(CC(=O)Nc3ccc(C(=O)OC)cc3)CC2)cc1,14%,-13%,7.1µM*,-11%[10 µM],15,8%
CC(C)CN1CCC2(CC1)CCN(C(=O)c1cnccn1)CC2,·,-4%,6%,-4%,·,·
Brc1ccc2nc(N3CCN(c4ccccc4)CC3)sc2c1,4%,·,6%,?,·,5%
CC(Oc1ccc(Cl)cc1Cl)C(=O)NCCC1=CCCCC1 (configuration not stated),-22%,-20%,-8%,-5%[10 µM],8,0%
CN(C)c1ccc(/C=N/N=C2/NC(=O)/C(=C/c3ccc([N+](=O)[O-])cc3)S2)cc1,11%,-25%,25µM*,-70%,-9,-17%
O=C(OCCN1CCN(c2ncc(C(F)(F)F)cc2Cl)CC1)c1ccc(F)cc1,3%,-3%,11%,-7%[10 µM],34,16%
CN1CCN(C(c2cccnc2)c2ccc3cccnc3c2O)CC1 (configuration not stated),?,-29%,1.9µM*,-59%[10 µM],?,4%
COc1ccc(Cl)cc1NC(=O)CSc1nnc(Cc2cccn2C)n1-c1ccc(F)cc1,-7%,-3%,-2%,-5%,-85*,-17%
CCC(C)NC(=O)CSc1nnc(-c2ccc(C(C)(C)C)cc2)n1C (configuration not stated),-15%,-4%,-4%,-17%,-11,7%
CO[C@@H]1COC(=O)[C@H](C)NC(=O)C/C=C\[C@@H](C)[C@@H](NS(=O)(=O)c2ccc(C)cc2)COC(=O)C/C=C\[C@@H]1C,·,·,-7%[13.5 µM],-43%[10 µM],·,16%[13.1 µM]
O=C(CCS(=O)(=O)c1cccc2nonc12)NCCc1ccccc1,-7%,-8%,22µM*,6%,?,2%

# Source: PubChem (National Center for Advancing Translational Sciences (NCATS))
